Active and inactive are the calls of the source. The calls were made as follows: active = hit-call score of the fitted dose curve at least 0.9, where 1 is the maximum; inactive = score below 0.9.
How the values were obtained:
Settings in all cases: mRNA level, 48 h; actives raise or lower the signal
[1] = read-out: Broad substrate specificity ATP-binding cassette transporter ABCG2 (Homo sapiens) (UniProt Q9UNQ0); experiment: LTEA_HepaRG_ABCG2: Life Technologies and Expression Analysis (LTEA) Assay for ABC Transporter (ABCG2) using HepaRG (AID 2283465)
In short: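 Differentiated HepaRG cells in serum-free induction medium were exposed for 48 h, in duplicate, to eight half-log concentrations up to 100 uM in 0.5% DMSO. ABCG2 mRNA was measured by TaqMan qRT-PCR, normalized to ACTB, GAPDH and POLR2A, and fitted bidirectionally versus DMSO.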

[2] = read-out: ATP-citrate lyase (ACLY), ACLY (gene 47); experiment: LTEA_HepaRG_ACLY: Life Technologies and Expression Analysis (LTEA) Assay for ATP-citrate lyase (ACLY) using HepaRG (AID 2283466)
In short: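 Differentiated human HepaRG cells in serum-free induction medium exposed 48 h, in duplicate, to eight half-log concentrations from 100 uM top in 0.5% DMSO; ACLY mRNA measured by qRT-PCR, normalized to ACTB, GAPDH, POLR2A, fitted bidirectionally versus DMSO.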

[3] = read-out: Peroxisomal acyl-coenzyme A oxidase 1 (ACOX1) gene, ACOX1 (gene 51); experiment: LTEA_HepaRG_ACOX1: Life Technologies and Expression Analysis (LTEA) Assay for Peroxisomal acyl-coenzyme A oxidase 1 (ACOX1) gene using HepaRG (AID 2283467)
In short: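 Differentiated human HepaRG cells were exposed in duplicate for 48 h in serum-free induction medium to eight half-log concentrations up to 100 uM in 0.5% DMSO. ACOX1 mRNA was then quantified by TaqMan qRT-PCR, normalized to ACTB, GAPDH and POLR2A.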

[4] = read-out: Alkaline Phosphatase, Placental (ALPP) gene, ALPP (gene 250); experiment: LTEA_HepaRG_ALPP: Life Technologies and Expression Analysis (LTEA) Assay for Alkaline Phosphatase, Placental (ALPP) gene using HepaRG (AID 2283468)
In short: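 qRT-PCR readout of ALPP mRNA (Fluidigm TaqMan), normalized to ACTB/GAPDH/POLR2A, after 48 h chemical exposure of HepaRG cells; 8-point half-log series, top 100 uM, 0.5% DMSO vehicle. Bidirectional curve fit versus DMSO baseline.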

[5] = read-out: Bcl-2 (BAD) gene, BAD (gene 572); experiment: LTEA_HepaRG_BAD: Life Technologies and Expression Analysis (LTEA) Assay for Bcl-2 (BAD) gene using HepaRG (AID 2283469)
In short: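 Differentiated human HepaRG cells in serum-free induction medium were exposed in duplicate for 48 h to eight concentrations (top 100 uM, half-log steps, 0.5% DMSO). BAD mRNA was quantified by qRT-PCR normalised to ACTB, GAPDH and POLR2A, with bidirectional fitting versus DMSO.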

[6] = read-out: Bcl-2 (BAX) gene, BAX (gene 581); experiment: LTEA_HepaRG_BAX: Life Technologies and Expression Analysis (LTEA) Assay for Bcl-2 (BAX) gene using HepaRG (AID 2283470)
In short: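 Differentiated HepaRG cells exposed 48 h in serum-free induction medium, eight half-log concentrations from 100 uM, in duplicate, 0.5% DMSO vehicle. BAX mRNA by TaqMan qRT-PCR, normalised to ACTB, GAPDH and POLR2A.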

[7] = read-out: adenosine kinase (ADK) gene, ADK (gene 132); experiment: LTEA_HepaRG_ADK: Life Technologies and Expression Analysis (LTEA) Assay for adenosine kinase (ADK) gene using HepaRG (AID 2283471)
In short: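 Following 48 h exposure of HepaRG cells in 0.5% DMSO (top concentration 100 uM, duplicate wells), ADK mRNA induction or suppression was measured by qRT-PCR, normalised to ACTB/GAPDH/POLR2A, and fitted bidirectionally relative to vehicle.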

[8] = read-out: Alpha-fetoprotein (AFP) gene, AFP (gene 174); experiment: LTEA_HepaRG_AFP: Life Technologies and Expression Analysis (LTEA) Assay for Alpha-fetoprotein (AFP) gene using HepaRG (AID 2283472)
In short: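 Differentiated human HepaRG cells exposed 48 h in serum-free induction medium, 8-point half-log series from 100 uM in 0.5% DMSO, duplicate. AFP mRNA by qRT-PCR, normalized to ACTB, GAPDH, POLR2A; bidirectional fit vs DMSO.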

BCL2L11 (gene 10018) = experiment: LTEA_HepaRG_BCL2L11: Life Technologies and Expression Analysis (LTEA) Assay for Bcl-2 (BCL2L11) gene using HepaRG (AID 2283473)
In short: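 HepaRG, 48 h exposure, 8-pt half-log series from 100 uM in 0.5% DMSO, duplicates; qRT-PCR (Fluidigm TaqMan) for BCL2L11, housekeeping-normalized; bidirectional curve fit relative to DMSO baseline.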

[9] = read-out: Apolipoprotein A-V (APOA5) gene, APOA5 (gene 116519); experiment: LTEA_HepaRG_APOA5: Life Technologies and Expression Analysis (LTEA) Assay for Apolipoprotein A-V (APOA5) gene using HepaRG (AID 2283474)
In short: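 HepaRG, 48 h chemical exposure in serum-free induction medium, 8-pt half-log series (top 100 uM), 0.5% DMSO vehicle, duplicates. Readout: APOA5 mRNA by qRT-PCR, housekeeping-normalized; bidirectional fit vs DMSO baseline.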

Measured: AC50

Sequence of Broad substrate specificity ATP-binding cassette transporter ABCG2 (Homo sapiens) (Q9UNQ0 whole entry, looked up): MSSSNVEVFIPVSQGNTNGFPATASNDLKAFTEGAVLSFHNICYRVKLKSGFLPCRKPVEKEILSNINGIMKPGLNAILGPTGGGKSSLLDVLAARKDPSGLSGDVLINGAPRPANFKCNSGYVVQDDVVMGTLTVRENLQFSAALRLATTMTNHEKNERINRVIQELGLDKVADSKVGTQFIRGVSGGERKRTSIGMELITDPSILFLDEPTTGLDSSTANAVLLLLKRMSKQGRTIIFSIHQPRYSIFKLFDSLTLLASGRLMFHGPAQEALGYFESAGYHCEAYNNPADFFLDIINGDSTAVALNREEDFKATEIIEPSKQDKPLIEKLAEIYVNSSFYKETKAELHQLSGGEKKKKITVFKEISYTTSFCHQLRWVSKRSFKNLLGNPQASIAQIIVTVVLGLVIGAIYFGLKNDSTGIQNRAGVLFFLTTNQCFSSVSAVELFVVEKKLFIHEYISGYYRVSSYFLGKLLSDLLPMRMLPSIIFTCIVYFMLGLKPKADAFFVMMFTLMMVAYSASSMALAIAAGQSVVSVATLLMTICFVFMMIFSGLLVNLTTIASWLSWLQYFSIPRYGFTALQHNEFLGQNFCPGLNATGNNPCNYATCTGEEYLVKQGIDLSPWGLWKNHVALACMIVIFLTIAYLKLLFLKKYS

CCCCCCCCN(C)CCCCCCCC
inactive: all assays above

COCC(C)OCC(C)OCC(C)O (centres undefined)
inactive: all assays above

Oc1ccc2ccccc2c1
inactive: all assays above

O=C(O)c1ccccc1-n1cc(C(=O)O)c(=O)c2cc(Nc3c(F)cc(F)cc3Cl)c(Cl)cc21
active: [4] 0.0892 µM
inactive: all other assays above

Cc1cc2c(cc1C(F)(F)F)N(C(=O)Nc1ccc(Oc3cccnc3C)nc1)CC2
active: [1] 11 µM | [3] 46 µM | [4] 15.8 µM | [7] 82.4 µM | [8] 19.9 µM | BCL2L11 (gene 10018) 81.3 µM | [9] 78 µM
inactive: [2] | [5] | [6]

Cc1cccc2ccccc12
inactive: all assays above

CC1=CC(=O)/C(=C(/C)O)C(=O)O1
inactive: all assays above

CC(=O)N1CCN(c2ccc(OC[C@H]3CO[C@](Cn4ccnc4)(c4ccc(Cl)cc4Cl)O3)cc2)CC1
active: [1] 4.05 µM | [2] 1.23 µM | [3] 18.1 µM | [6] 11.8 µM | [7] 65 µM | [8] 19.1 µM | [9] 17.8 µM
inactive: [5] | BCL2L11 (gene 10018)

CN(C)c1ccc(C(=C2C=CC(=[N+](C)C)C=C2)c2ccc(N(C)C)cc2)cc1
active: [2] 12.5 µM | [3] 12.9 µM | [4] 3.9 µM | [7] 20.7 µM | [8] 1.91 µM | BCL2L11 (gene 10018) 23.5 µM | [9] 5.32 µM
inactive: [1] | [6]

O=C(O)Cc1cc(I)c(Oc2ccc(O)c(I)c2)c(I)c1
inactive: [2] | [5] | [7] | BCL2L11 (gene 10018)
active: [1] 73.1 µM | [3] 86 µM | [4] 76.9 µM | [6] 87.2 µM | [8] 74.7 µM | [9] 84.9 µM

Oc1ccccc1
inactive: all assays above

CCCOC(=O)c1cc(O)c(O)c(O)c1
active: [1] 4.97 µM | [8] 15.2 µM
not listed: [5] | [6]
inactive: all other assays above

O=C1c2ccccc2C(=O)N1CCc1noc(-c2ccc(CN3CCCCCC3)s2)n1
inactive: all assays above

CCCCOC(=O)CC(CC(=O)OCCCC)(OC(C)=O)C(=O)OCCCC
inactive: all assays above

CN1C(=O)N(c2ccccc2Br)Cc2cnc(Nc3ccc4c(c3)OCC(CO)O4)nc21 (centres undefined)
active: [2] 50 µM | [3] 77.9 µM | [4] 2.93 µM | [6] 12.9 µM | [7] 88.9 µM | [8] 23.1 µM | [9] 90.3 µM
inactive: [1] | [5] | BCL2L11 (gene 10018)

COc1cc(C(=O)NC2CCN(C)CC2)ccc1Nc1ncc2c(n1)N(C1CCCC1)CC(F)(F)C(=O)N2C
inactive: [6] | [7] | [8]
active: [1] 4.65 µM | [2] 32.4 µM | [3] 12.2 µM | [4] 3.13 µM | [5] 11.1 µM | BCL2L11 (gene 10018) 46.5 µM | [9] 4.65 µM

CC[C@@H]1C[C@H](N(Cc2cc(C(F)(F)F)cc(C(F)(F)F)c2)C(C)=O)c2cc(C(F)(F)F)ccc2N1C(=O)OC(C)C
inactive: all assays above

CCCC(=O)OCCC(C)C
inactive: all assays above

O=c1[nH]sc2ccccc12
inactive: all assays above

O=C=NCCCCCCN=C=O
inactive: all assays above

CCN(Cc1cccnc1)C(=O)c1cccc(Cl)c1[C@]1(C)C(=O)N(Cc2ccc(OC)cc2OC)c2ccc(Cl)cc21
active: [1] 6.56 µM | [2] 16.9 µM | [3] 18.2 µM | [4] 10.1 µM | [6] 24.7 µM | [8] 19.4 µM | [9] 11.4 µM
inactive: [5] | [7] | BCL2L11 (gene 10018)

CCCCCCCC[Si](OCC)(OCC)OCC
inactive: all assays above

NCc1cccc(C2CCN(C(=O)c3ccc(C#Cc4ccccc4F)o3)CC2)c1
active: [4] 46.2 µM | [8] 83.7 µM | BCL2L11 (gene 10018) 83.1 µM | [9] 80.5 µM
inactive: all other assays above

CCCCCCCCOC(=O)c1cc(O)c(O)c(O)c1
active: [4] 11.5 µM
inactive: all other assays above

O=C(Nc1ccc(Cl)cc1)Nc1ccc(Cl)c(Cl)c1
inactive: [5] | [8] | BCL2L11 (gene 10018)
active: [1] 12.4 µM | [2] 17.5 µM | [3] 18.5 µM | [4] 19.6 µM | [6] 29.2 µM | [7] 22.6 µM | [9] 21.4 µM

O=C(O)Cn1c(=O)n(Cc2ccc(Br)cc2F)c(=O)c2ccc(Cl)cc21
inactive: all assays above

O=CCCCC=O
inactive: all assays above

Cc1oc2c(NC(=O)c3c(Cl)cccc3Cl)cccc2c1C(C)(C)O
inactive: [1] | [5] | [7] | BCL2L11 (gene 10018)
active: [2] 29.6 µM | [3] 30 µM | [4] 50 µM | [6] 85.9 µM | [8] 15.8 µM | [9] 50.7 µM

c1ccc2ccccc2c1
inactive: all assays above

COc1ccc2cc(S(=O)(=O)N[C@H](CC(=O)N[C@H](Cc3ccc(CN4[C@H](C)CCC[C@@H]4C)cc3)C(=O)N(C)C(C)C)c3ccc4c(c3)OCO4)ccc2c1
active: [3] 20.3 µM | [4] 0.741 µM | [6] 81.8 µM | [7] 13.3 µM | BCL2L11 (gene 10018) 84.9 µM
inactive: all other assays above

CCCCCCCCCC(=O)O
inactive: all assays above

c1ccc(C[n+]2cccc3ccccc32)cc1
active: [1] 3.93 µM | [3] 22.8 µM | [4] 13 µM | [6] 69.4 µM | [8] 35 µM | BCL2L11 (gene 10018) 32.4 µM | [9] 31.4 µM
inactive: [2] | [5] | [7]

Cc1cn([C@H]2C[C@H](N=[N+]=[N-])[C@@H](CO)O2)c(=O)[nH]c1=O
inactive: all assays above

CCN(CC)C(=O)c1cc(S(=O)(=O)Cc2ccccc2)c(N2CCC(c3ccccc3)CC2)cc1N(CC)CCN(C)C
inactive: [1] | [5] | [6] | [8]
active: [2] 4.57 µM | [3] 32.7 µM | [4] 31.5 µM | BCL2L11 (gene 10018) 25.7 µM | [9] 29.2 µM

O=c1c(-c2ccc(O)cc2)coc2cc(O)cc(O)c12
not listed: [2]
inactive: all other assays above

O=C(O)c1ccccc1C(=O)OCc1ccccc1
inactive: all assays above

COc1cccc([C@H](O)C2CCN(CCc3ccc(F)cc3)CC2)c1OC
active: [2] 80.7 µM | [4] 9.92 µM
inactive: all other assays above

Cc1ncc(CO)c(CO)c1O
inactive: all assays above

CCN(Cc1cccc(S(=O)(=O)O)c1)c1ccc(C(=C2C=CC(=[N+](CC)Cc3cccc(S(=O)(=O)O)c3)C=C2)c2ccccc2S(=O)(=O)[O-])cc1
inactive: all assays above

Cc1occc1C(=O)Nc1ccc(C(=O)N2CCC(F)(F)/C(=C\C(=O)N3CCC(N4CCCCC4)CC3)c3ccccc32)cc1
active: [2] 53.2 µM | [3] 31.2 µM | [4] 46.7 µM | [8] 44.8 µM | [9] 39 µM
inactive: [1] | [5] | [6] | [7] | BCL2L11 (gene 10018)

OCCO
inactive: all assays above

— PubChem BioAssay (EPA / NIEHS)
